Laboratory results: ChEMBL document CHEMBL1961873, “Compounds: GSK PKIS; Assays: Nanosyn kinase panel” (2012)

What was measured:
[1] = molecular target: T1, Tyrosine-protein kinase ITK/TSK (Homo sapiens) (UniProt Q08881); settings: at 1 µM;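 further: values are mean percent inhibition of ITK from the GSK PKIS screen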
T1 sequence (whole entry): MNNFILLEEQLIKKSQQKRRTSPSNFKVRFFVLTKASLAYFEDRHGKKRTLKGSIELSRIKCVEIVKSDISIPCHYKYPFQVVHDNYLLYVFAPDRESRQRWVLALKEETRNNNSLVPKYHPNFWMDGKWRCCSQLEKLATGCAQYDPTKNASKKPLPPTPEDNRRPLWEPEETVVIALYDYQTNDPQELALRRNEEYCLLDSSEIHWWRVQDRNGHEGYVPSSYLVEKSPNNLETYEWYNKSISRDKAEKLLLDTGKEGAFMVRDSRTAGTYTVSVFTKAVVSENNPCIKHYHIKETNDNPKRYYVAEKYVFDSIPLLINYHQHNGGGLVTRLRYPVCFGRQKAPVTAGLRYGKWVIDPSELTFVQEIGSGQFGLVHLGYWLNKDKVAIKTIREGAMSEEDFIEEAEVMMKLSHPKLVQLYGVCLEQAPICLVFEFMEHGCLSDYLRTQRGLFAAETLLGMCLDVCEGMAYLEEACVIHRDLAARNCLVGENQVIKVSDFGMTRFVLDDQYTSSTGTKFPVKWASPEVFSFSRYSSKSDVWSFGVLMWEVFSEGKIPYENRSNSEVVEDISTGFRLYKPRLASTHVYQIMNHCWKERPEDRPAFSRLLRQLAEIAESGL

[2] = molecular target: Tyrosine-protein kinase JAK1 (Homo sapiens) (UniProt P23458); settings: at 0.1 µM
Sequence of Tyrosine-protein kinase JAK1 (Homo sapiens) (P23458 whole entry): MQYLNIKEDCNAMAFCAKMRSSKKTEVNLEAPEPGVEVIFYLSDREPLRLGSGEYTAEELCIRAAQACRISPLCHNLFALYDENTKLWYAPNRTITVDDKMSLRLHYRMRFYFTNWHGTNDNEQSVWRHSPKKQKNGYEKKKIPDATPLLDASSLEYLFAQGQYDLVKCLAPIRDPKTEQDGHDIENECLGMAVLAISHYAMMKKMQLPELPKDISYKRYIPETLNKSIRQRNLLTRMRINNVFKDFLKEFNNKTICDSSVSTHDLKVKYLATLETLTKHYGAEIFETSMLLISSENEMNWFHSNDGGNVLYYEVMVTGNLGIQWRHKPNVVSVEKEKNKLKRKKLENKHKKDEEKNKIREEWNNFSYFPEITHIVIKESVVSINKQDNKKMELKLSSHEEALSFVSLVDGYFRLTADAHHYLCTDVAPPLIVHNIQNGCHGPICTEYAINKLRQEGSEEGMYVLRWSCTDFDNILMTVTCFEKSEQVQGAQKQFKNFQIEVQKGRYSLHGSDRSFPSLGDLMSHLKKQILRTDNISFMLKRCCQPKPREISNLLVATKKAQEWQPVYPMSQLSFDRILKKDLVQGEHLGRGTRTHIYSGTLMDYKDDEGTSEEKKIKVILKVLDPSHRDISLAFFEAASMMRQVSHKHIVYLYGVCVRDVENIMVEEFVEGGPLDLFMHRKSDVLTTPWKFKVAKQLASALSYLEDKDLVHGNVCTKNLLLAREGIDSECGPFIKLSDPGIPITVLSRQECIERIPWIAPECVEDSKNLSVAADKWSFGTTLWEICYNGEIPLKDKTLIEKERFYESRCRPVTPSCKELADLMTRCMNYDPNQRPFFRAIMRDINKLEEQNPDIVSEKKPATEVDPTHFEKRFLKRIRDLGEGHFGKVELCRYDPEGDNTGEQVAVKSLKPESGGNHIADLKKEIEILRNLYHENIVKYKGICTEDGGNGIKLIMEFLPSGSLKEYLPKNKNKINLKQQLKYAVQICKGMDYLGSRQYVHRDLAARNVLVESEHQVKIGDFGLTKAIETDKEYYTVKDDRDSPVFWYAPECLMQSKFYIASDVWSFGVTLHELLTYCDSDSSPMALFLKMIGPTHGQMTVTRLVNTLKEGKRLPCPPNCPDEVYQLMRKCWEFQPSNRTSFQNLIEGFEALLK

[3] = molecular target: Tyrosine-protein kinase JAK1 (Homo sapiens) (UniProt P23458); settings: at 1 µM
[4] = molecular target: Tyrosine-protein kinase JAK2 (Homo sapiens) (UniProt O60674); settings: at 0.1 µM
Sequence of Tyrosine-protein kinase JAK2 (Homo sapiens) (O60674 whole entry): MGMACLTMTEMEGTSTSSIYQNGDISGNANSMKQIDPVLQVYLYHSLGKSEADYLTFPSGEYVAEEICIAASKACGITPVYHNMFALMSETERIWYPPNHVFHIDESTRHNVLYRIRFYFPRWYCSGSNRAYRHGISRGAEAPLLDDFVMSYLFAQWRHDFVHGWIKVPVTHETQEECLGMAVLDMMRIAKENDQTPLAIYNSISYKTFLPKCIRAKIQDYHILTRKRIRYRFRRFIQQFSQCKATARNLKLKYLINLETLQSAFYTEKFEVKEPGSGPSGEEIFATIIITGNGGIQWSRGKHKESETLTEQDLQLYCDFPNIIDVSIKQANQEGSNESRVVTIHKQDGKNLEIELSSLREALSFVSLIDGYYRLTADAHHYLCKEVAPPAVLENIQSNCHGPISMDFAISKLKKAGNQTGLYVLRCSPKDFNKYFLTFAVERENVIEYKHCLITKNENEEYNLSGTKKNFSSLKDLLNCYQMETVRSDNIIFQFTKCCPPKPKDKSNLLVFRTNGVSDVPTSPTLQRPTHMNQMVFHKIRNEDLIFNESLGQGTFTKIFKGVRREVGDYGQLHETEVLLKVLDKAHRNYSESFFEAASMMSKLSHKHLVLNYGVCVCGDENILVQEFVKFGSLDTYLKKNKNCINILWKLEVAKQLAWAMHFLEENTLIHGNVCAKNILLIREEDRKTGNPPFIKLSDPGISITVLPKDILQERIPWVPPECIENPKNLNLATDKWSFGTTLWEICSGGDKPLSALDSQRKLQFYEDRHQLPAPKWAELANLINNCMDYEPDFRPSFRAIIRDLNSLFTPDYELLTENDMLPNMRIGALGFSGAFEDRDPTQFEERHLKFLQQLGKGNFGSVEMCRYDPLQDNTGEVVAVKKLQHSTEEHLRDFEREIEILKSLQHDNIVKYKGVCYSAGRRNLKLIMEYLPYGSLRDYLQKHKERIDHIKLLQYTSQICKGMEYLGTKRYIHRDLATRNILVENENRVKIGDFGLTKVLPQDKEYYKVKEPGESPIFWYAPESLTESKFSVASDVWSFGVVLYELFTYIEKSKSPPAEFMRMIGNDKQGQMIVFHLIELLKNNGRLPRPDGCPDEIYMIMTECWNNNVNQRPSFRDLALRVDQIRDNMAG

[5] = molecular target: Tyrosine-protein kinase JAK2 (Homo sapiens) (UniProt O60674); settings: at 1 µM
[6] = molecular target: T2, Tyrosine-protein kinase JAK3 (Homo sapiens) (UniProt P52333); settings: at 0.1 µM
T2 sequence (whole entry): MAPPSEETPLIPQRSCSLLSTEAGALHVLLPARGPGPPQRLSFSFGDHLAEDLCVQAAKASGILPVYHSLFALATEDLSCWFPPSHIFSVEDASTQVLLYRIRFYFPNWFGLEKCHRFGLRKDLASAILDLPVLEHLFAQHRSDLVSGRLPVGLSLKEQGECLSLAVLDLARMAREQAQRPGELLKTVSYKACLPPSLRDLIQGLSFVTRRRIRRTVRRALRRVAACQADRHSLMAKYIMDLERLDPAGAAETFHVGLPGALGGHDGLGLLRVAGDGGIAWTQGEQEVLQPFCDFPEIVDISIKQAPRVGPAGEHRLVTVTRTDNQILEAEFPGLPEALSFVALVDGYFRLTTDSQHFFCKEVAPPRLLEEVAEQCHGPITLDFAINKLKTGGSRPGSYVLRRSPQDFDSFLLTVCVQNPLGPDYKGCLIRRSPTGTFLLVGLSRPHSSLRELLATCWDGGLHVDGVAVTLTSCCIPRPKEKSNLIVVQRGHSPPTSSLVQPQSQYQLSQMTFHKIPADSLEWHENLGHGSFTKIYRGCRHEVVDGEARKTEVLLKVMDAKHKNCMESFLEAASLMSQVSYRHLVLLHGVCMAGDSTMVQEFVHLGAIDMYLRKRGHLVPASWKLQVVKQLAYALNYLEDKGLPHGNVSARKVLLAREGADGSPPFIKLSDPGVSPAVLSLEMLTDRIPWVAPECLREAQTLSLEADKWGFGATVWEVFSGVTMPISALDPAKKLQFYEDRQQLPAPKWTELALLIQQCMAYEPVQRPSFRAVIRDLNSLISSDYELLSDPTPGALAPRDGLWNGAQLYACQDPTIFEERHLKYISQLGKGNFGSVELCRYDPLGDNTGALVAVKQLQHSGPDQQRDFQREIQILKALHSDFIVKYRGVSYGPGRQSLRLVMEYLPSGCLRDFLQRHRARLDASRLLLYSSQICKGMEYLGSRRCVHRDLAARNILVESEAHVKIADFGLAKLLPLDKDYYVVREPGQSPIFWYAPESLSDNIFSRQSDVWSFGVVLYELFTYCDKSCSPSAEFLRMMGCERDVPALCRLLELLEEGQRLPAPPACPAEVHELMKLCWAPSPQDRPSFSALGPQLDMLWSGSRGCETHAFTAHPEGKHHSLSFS

[7] = molecular target: T2, Tyrosine-protein kinase JAK3 (Homo sapiens); settings: at 1 µM
[8] = molecular target: Vascular endothelial growth factor receptor 2 (Homo sapiens) (UniProt P35968); settings: at 0.1 µM
[9] = molecular target: Vascular endothelial growth factor receptor 2 (Homo sapiens) (UniProt P35968); settings: at 1 µM
[10] = molecular target: Mast/stem cell growth factor receptor Kit (Homo sapiens) (UniProt P10721); settings: at 0.1 µM
Sequence of Mast/stem cell growth factor receptor Kit (Homo sapiens) (P10721 whole entry): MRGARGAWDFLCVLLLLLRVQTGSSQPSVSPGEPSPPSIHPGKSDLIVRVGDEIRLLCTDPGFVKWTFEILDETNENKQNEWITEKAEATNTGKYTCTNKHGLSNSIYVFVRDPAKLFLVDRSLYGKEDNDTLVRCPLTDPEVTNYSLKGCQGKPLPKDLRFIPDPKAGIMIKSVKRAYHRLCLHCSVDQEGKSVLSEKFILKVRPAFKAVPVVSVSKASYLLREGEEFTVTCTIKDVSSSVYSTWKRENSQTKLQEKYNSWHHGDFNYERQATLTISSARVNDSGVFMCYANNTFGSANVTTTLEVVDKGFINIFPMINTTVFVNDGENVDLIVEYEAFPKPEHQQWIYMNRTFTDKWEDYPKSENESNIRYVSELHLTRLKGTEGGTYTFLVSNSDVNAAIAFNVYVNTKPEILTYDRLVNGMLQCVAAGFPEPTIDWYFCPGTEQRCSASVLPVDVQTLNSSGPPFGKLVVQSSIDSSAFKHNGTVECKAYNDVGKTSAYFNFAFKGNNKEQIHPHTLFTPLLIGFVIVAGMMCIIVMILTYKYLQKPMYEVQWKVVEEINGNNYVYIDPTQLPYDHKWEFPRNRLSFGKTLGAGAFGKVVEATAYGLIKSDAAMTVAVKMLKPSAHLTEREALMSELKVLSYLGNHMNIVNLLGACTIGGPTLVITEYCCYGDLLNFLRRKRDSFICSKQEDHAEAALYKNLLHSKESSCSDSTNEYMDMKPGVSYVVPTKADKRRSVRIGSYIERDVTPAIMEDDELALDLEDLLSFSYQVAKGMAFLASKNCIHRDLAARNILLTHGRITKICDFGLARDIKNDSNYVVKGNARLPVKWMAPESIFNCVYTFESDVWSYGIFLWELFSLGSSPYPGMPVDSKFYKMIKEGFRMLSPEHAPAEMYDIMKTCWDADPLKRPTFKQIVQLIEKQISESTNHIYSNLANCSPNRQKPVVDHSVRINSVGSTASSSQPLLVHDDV

[11] = molecular target: Mast/stem cell growth factor receptor Kit (Homo sapiens) (UniProt P10721); settings: at 1 µM
[12] = tested on: Mast/stem cell growth factor receptor Kit (Homo sapiens), P10721 [D816V]; settings: at 0.1 µM
Sequence of Mast/stem cell growth factor receptor Kit (Homo sapiens), P10721 [D816V] (P10721 whole entry D816V): as the sequence (P10721 whole entry) above, with D816V counted along it

[13] = tested on: Mast/stem cell growth factor receptor Kit (Homo sapiens), P10721 [D816V]; settings: at 1 µM
[14] = tested on: Mast/stem cell growth factor receptor Kit (Homo sapiens), P10721 [T670I]; settings: at 0.1 µM
Sequence of Mast/stem cell growth factor receptor Kit (Homo sapiens), P10721 [T670I] (P10721 whole entry T670I): as the sequence (P10721 whole entry) above, with T670I counted along it

[15] = tested on: Mast/stem cell growth factor receptor Kit (Homo sapiens), P10721 [T670I]; settings: at 1 µM
[16] = tested on: Mast/stem cell growth factor receptor Kit (Homo sapiens), P10721 [V560G]; settings: at 0.1 µM
Sequence of Mast/stem cell growth factor receptor Kit (Homo sapiens), P10721 [V560G] (P10721 whole entry V560G): as the sequence (P10721 whole entry) above, with V560G counted along it

[17] = tested on: Mast/stem cell growth factor receptor Kit (Homo sapiens), P10721 [V560G]; settings: at 1 µM
[18] = molecular target: Tyrosine-protein kinase Lck (Homo sapiens) (UniProt P06239); settings: at 0.1 µM
Sequence of Tyrosine-protein kinase Lck (Homo sapiens) (P06239 2-509 limits assumed): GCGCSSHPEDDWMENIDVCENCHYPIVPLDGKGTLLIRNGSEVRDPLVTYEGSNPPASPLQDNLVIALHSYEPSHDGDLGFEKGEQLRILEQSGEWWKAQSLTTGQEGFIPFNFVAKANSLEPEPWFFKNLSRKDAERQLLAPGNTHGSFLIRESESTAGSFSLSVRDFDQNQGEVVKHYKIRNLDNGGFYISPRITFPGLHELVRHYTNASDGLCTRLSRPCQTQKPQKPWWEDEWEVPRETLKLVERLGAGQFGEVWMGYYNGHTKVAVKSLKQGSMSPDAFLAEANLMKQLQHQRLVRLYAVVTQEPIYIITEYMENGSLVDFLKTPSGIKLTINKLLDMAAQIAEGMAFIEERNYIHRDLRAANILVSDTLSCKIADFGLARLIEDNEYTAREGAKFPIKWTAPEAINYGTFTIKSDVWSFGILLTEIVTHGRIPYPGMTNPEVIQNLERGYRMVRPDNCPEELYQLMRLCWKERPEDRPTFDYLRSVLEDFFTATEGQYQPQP

[19] = molecular target: Tyrosine-protein kinase Lck (Homo sapiens) (UniProt P06239); settings: at 1 µM
[20] = molecular target: Leukocyte tyrosine kinase receptor (Homo sapiens) (UniProt P29376); settings: at 0.1 µM
Sequence of Leukocyte tyrosine kinase receptor (Homo sapiens) (P29376 whole entry): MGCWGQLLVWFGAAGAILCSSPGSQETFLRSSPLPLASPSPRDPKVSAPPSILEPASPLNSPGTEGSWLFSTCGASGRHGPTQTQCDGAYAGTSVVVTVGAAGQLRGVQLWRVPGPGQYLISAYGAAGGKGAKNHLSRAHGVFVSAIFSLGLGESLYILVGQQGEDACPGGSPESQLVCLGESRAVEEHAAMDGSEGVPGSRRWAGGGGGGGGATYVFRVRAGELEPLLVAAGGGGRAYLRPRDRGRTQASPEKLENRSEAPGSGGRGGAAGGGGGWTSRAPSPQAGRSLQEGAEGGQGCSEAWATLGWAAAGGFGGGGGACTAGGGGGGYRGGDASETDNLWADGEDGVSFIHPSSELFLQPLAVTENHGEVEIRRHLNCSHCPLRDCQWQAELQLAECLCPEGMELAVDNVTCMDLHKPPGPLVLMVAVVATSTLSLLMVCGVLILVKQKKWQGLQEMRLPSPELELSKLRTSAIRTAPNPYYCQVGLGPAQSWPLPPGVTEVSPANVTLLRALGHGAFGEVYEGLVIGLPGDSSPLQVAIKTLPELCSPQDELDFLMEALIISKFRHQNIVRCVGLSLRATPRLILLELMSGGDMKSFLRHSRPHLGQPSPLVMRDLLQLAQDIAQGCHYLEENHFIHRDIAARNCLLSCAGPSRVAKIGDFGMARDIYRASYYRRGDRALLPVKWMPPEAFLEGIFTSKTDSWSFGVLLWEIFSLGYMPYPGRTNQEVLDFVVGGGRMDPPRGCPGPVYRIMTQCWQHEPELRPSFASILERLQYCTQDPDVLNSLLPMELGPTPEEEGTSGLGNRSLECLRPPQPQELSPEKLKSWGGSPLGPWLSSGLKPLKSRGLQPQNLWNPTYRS

Structure (SMILES) | inhibition [1] [%] | inhibition [2] [%] | inhibition [3] [%] | inhibition [4] [%] | inhibition [5] [%] | inhibition [6] [%] | inhibition [7] [%] | inhibition [8] [%] | inhibition [9] [%] | inhibition [10] [%] | inhibition [11] [%] | inhibition [12] [%] | inhibition [13] [%] | inhibition [14] [%] | inhibition [15] [%] | inhibition [16] [%] | inhibition [17] [%] | inhibition [18] [%] | inhibition [19] [%] | inhibition [20] [%]
Cc1ccc(NC(=O)CC2CC2)cc1-c1ccc(C(=O)NCC2CC2)cc1 | 1.47 | 1.27 | 6.97 | 1.47 | 5.47 | -0.78 | 2.17 | 9.88 | 12.3 | 3.18 | 5.34 | 4 | 3.9 | 2.39 | 3.24 | 1.38 | 2.75 | 1.18 | 3.82 | 4.18
FC(F)(F)c1ccc(-c2nn3ncccc3c2-c2ccnc(Nc3ccc4c(c3)OCCO4)n2)cc1 | 4.7 | 7.49 | 24.3 | -0.67 | -0.89 | 6.03 | 4.36 | -0.31 | 9.68 | 6.76 | 41.4 | -0.4 | 4.93 | 0.89 | 6.31 | 9.1 | 21.1 | 6.41 | 42.5 | 1.18
COC(=O)c1ccc2c(c1)C(=Cc1cc(Br)c(O)c(Br)c1)C(=O)N2 | 3 | 3.26 | 12.2 | 1.7 | 6.21 | 1.39 | 7.25 | 3.9 | 24.5 | 3.84 | 16.2 | -0.82 | 4.08 | 2 | 2.74 | -3.35 | 0.2 | 5.24 | 15.3 | 6.76
Cc1nc(-c2ccccc2)n2nc(NCCCN3CCOCC3)ncc12 | 1.89 | 3.7 | 4.63 | 0.5 | 1.89 | -2.38 | 0.04 | 2.59 | 5.25 | 3.52 | 8.46 | 1.35 | 1.56 | 1.72 | 1.33 | -1.38 | 0.39 | 2.08 | 5.01 | 2.89
Oc1cccc(-c2nc(-c3ccccc3)[nH]c2-c2ccncc2)c1 | 1.61 | 9.17 | 5.42 | 1.43 | 2.51 | 0.73 | 9.09 | 30.8 | 70.9 | 4.95 | 8.38 | -0.23 | 6.52 | 2.52 | 3.34 | 1.61 | 3.96 | 4.47 | 17.7 | 3.98
O=C(Nc1ccc(Oc2ccc3[nH]c(NC(=O)c4ccco4)nc3c2)cc1)Nc1cc(C(F)(F)F)ccc1F | 0.22 | -1.24 | 0.27 | 1.11 | 7.23 | -3.43 | -2.59 |  |  | 30.5 | 92.1 | -0.77 | -1.72 | 12.6 | 79.5 | 25.1 | 72.9 | 1 | 38.8 | 0.05
CN(c1ccc(NC(=O)Nc2ccc(OC(F)(F)F)cc2)cc1)c1ccnc(Nc2cccc(S(N)(=O)=O)c2)n1 | 67.3 | 2.28 | 12.8 | 0.3 | 1.31 | -2.38 | -1.69 | 78.8 | 99.6 | 37.5 | 95.3 | 3.73 | 2.45 | 22.9 | 89.9 | 37.6 | 93.4 | 33.7 | 80.1 | 2.69
